eIF4E-4G inh – blocks eIF4E binding to eIF4G | actives 0.37% (n = 220,000) | TR-FRET eIF4E-eIF4GI(517-606) binding, 2 h | AID 782 | P63073+Q04637 | inhibition, % at 21.7 µM;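 active = inhibition above about 30%, limit read from the data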
eIF4H FP inh – inhibitors of RNA binding by human eIF4H | eIF4H fluorescence polarization binding assay | actives 0.94% (n = 290,000) | AID 2012 | inhibition, % at 35 µM;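 also: calls also rest on retests at 20 µM and on dose response follow-up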
PABP1 MLLE inh – blocks PAM2 peptide binding to the PABP1 MLLE domain; inhibition, % at 20 µM; actives 0.36% (n = 360,000); GST-MLLE / FITC-PAM2 fluorescence polarization; AID 588489; in the data active = inhibition above about 35%, passing the limit was not always enough
PABP polyA inh – PABP-poly(A) binding inhibition. AID 2014. PABP-poly(A) RNA binding, fluorescence polarization. P11940. inhibition, % at 35 µM. actives 1% (n = 290,000);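 also: calls also rest on retests at 20 µM and on dose response follow-up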
PERK inhibitor – inhibitors of human PERK kinase. CHO PERK-DD fusion, SEAP luminescence translation reporter. inhibition, % at 5.6 µM. actives 0.17% (n = 220,000). AID 1416;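 active = inhibition above the mean inhibition of all tested compounds plus 3 SD, set separately per screening campaign, cut at about 2.9% in these data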;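 also: PERK kinase domain activated by AP20187 dimerizer at 100 nM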
M18AAP inhibitor – PfM18AAP enzyme inhibition; recombinant PfM18AAP, H-Glu-NHMec fluorogenic cleavage; inhibition, % at 7.35 µM; actives 1.2% (n = 290,000); AID 1822;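 active = inhibition above the campaign mean inhibition over all tested compounds plus 3 SD, cut at about 28% in these data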
Large screens that a line does not name were inactive; [ ] = another dose, or the depositor's remark. Hits are enriched below; roughly 2.4% of the tested compounds scored in any of these assays. Unless noted, no rule for the calls is given here.

NC(=S)N=Nc1c(O)[nH]c2c(Cl)cc(Cl)cc12	PABP1 MLLE inh 45.2 (no result: eIF4E-4G inh, eIF4H FP inh, PABP polyA inh, PERK inhibitor, M18AAP inhibitor)
CNc1ccc(Br)cc(C(=O)/C=C/c2ccc(OC)cc2OC)c1=O	none
C=CCn1c(SCC(=O)N2CCOCC2)nc2scc(-c3ccco3)c2c1=O	eIF4H FP inh 65.9, PABP polyA inh 66.6
c1cc(-n2nnc3cnccc32)ccn1	none
COCCCOc1ccnc(CS(=O)c2nc3ccccc3[nH]2)c1C (stereo unspecified)	M18AAP inhibitor 31.2 (no result: eIF4E-4G inh, PERK inhibitor)
O=c1c2cc(N3CCOCC3)ccc2[nH]c(=S)n1Cc1ccc(Cl)cc1	none
Cc1ccc(C(=O)N/C(=C/c2ccco2)C(=O)N2CCCCC2)cc1	none (no result: eIF4E-4G inh, PERK inhibitor)
CCN(C(=O)CSc1nnc2nc(C)cc(C)n12)c1ccccc1	none
CCCCC(=O)NC(=S)Nc1ccccc1C(=O)Nc1ccccc1	PABP1 MLLE inh 40
CC(C)OC(=O)c1nn2c(C(F)(F)F)cc(-c3ccco3)nc2c1Cl	none
S=c1nc(-c2sccc2OCc2ccc(Cl)cc2Cl)[nH][nH]1	PABP1 MLLE inh 37.4
CC(/C=C1\SC(=S)N(CC(=O)O)C1=O)=C\c1ccccc1	none
O=C(O)C(O)c1ccco1 (stereo unspecified)	eIF4H FP inh 103.9, PABP polyA inh 7.9
Cc1cccc(C)c1NC(=O)CCCN1CC(C)OC(C)C1 (stereo unspecified)	PERK inhibitor 3.2
CN1/C(=C/C(=O)C2CCC2)Sc2ccccc21	none
Cc1cc[n+](CC(=O)c2ccc(NC(=O)c3ccccc3)cc2)cc1	none
CCN(CC(=O)N1CCC(C(N)=O)CC1)S(=O)(=O)c1ccc(Cl)cc1	none (no result: eIF4E-4G inh, PERK inhibitor)
Cc1[nH]n(-c2ccccc2)c(=O)c1C(c1ccc(C(=O)O)cc1)c1c(C)[nH]n(-c2ccccc2)c1=O	PABP1 MLLE inh 45
COc1ccc(/C=C/C(=O)NNC(=O)c2ccncc2)c(OC)c1	none (no result: eIF4E-4G inh, eIF4H FP inh, PABP polyA inh, PERK inhibitor, M18AAP inhibitor)
NC(=S)N/N=C/c1cccc(O)c1O	M18AAP inhibitor 40
O=C(CSc1nnc(CNC(=O)c2ccc(F)cc2)o1)Nc1nccs1	M18AAP inhibitor 30 (no result: eIF4E-4G inh, PERK inhibitor)
Cc1ccc(S(=O)(=O)CCSc2nc(C)cc(C(F)(F)F)c2C#N)cc1	eIF4H FP inh 83.0, PABP polyA inh 1.4
COc1ccc(OCC(=O)Nc2ccccc2C(=O)N2CCOCC2)cc1	eIF4H FP inh active, PABP polyA inh 90
Cc1ccc(CNc2ccc3c(c2)OCO3)cc1	eIF4H FP inh inconclusive, PABP polyA inh inconclusive
CC(C)(C)NC(=O)CN(C(=O)CCN1CCCc2ccccc21)C(C)(C)C	PABP1 MLLE inh 54
O=C(CSc1ccc(-c2ccco2)nn1)c1ccc(F)cc1	PABP polyA inh active
Cc1cc(C(F)(F)F)nc(SCc2ccc(C(=O)O)o2)n1	none
O=c1[nH]c2ccc(NC(=S)Nc3ccc(Cl)cc3Cl)cc2[nH]1	none
COc1ccc(C(=O)N/C(=C/c2ccco2)C(=O)N2CCCCCC2)cc1	PABP polyA inh 20.4 (no result: eIF4E-4G inh, PERK inhibitor)
COc1ccc(NC(=O)CN2C(=O)S/C(=C/c3cccn3-c3ccc(C(=O)O)cc3)C2=O)cc1	eIF4H FP inh 87, PABP polyA inh 80 (no result: eIF4E-4G inh, PERK inhibitor)
Cc1c(OCC(F)(F)F)ccnc1CS(=O)c1nc2ccccc2[nH]1 (stereo unspecified)	none
COc1ccc2ccc(C(C)(C(C)=O)C(=O)OC(C)C)cc2c1 (stereo unspecified)	none (no result: eIF4E-4G inh, eIF4H FP inh, PABP polyA inh, PERK inhibitor, M18AAP inhibitor)
O=c1[nH]c2ccc(NC(=S)Nc3ccccc3Cl)cc2[nH]1	PABP1 MLLE inh 38
O=S(=O)(c1ccc(-c2ccon2)s1)N1CCN(c2ccncc2)CC1	none (no result: PABP1 MLLE inh)
COCCCn1c(=NC(=O)c2ccncc2)c(C#N)cc2c(=O)n3cccc(C)c3nc21	eIF4H FP inh inconclusive, PABP polyA inh inconclusive
O=S(=O)(Cc1ccc(Cl)cc1)CC(O)COCc1ccccc1 (stereo unspecified)	none
CCOC(=O)Cc1csc(NC(=S)NC(=O)c2ccccc2Br)n1	PABP1 MLLE inh 39
CSc1nc(SCC(=O)O)c2sc3nc(-c4ccccc4)c4c(c3c2n1)CCC4	eIF4E-4G inh 57.4, eIF4H FP inh 71.0, PABP polyA inh 61.7
O=C(c1ccc(Br)cc1)N1CCN(Cc2ccccc2)CC1	none (no result: eIF4E-4G inh, PERK inhibitor)
O=C(CSc1nc(-c2ccc(F)cc2)nc2c1Cc1ccccc1O2)Nc1ccc(C(=O)O)cc1	eIF4E-4G inh 62
O=C(CCCN1C(=O)/C(=C/c2ccccc2)SC1=S)Nc1ccc(C(=O)O)c(O)c1	none (no result: eIF4E-4G inh, PERK inhibitor)

Bioassay records deposited in PubChem BioAssay by several laboratories.
